In all, about 360,000 compounds went through this assay and about 610 (0.17%) were called active. Roughly 2% stayed inconclusive and do not appear here. The sample holds actives, similar compounds and a random draw of the others, so the mix is not that of the screen. Values without a mark were called inactive. Cut-off read from the data, not from the text of the source: active = inhibition above about 30%; inconclusive = no clear call, values can overlap the other calls; inactive = below that.
What follows are compounds tested on Botulinum neurotoxin type A light chain protease (Clostridium botulinum A str. ATCC 3502) (assay: blockers of BoNT/A LC substrate cleavage – biochemical, flow cytometry, MLPCN library, primary screen (AID 588499; note: plate controls were buffer without enzyme for full effect and enzyme alone for no effect)). Conditions: multiplex microsphere protease substrate cleavage, at 10 µM, active compounds read high.

Row | SMILES | inhibition
1 | CCC(C)C(N=C1NS(=O)(=O)c2ccccc21)C(=O)N1CCC(C)CC1 (stereo unspecified) | -2.7%
2 | Cc1cc(Br)ccc1NC(=O)CCCOc1cc(=O)n(C)c2ccccc12 | 0%
3 | CCc1nc2c(OCC(=O)C(C)(C)C)cccn2c1N(C)C(=O)c1ccccc1F | -0.5%
4 | Cc1ccc(CCn2c3c(c4ccccc42)CN(C)CC3)cn1 | 1.5%
5 | CC(C(=O)Nc1ccc(O)c(C(=O)O)c1)N1C(=O)/C(=C/c2cccs2)SC1=S (stereo unspecified) | 2%
6 | COCCNC(=S)N/N=C/c1c(C)[nH]c2ccccc12 | 42.9% (active)
7 | O=S1(=O)CC(N2CCSCC2)CN1Cc1cn(Cc2cccc(Cl)c2)nn1 (stereo unspecified) | 0.5%
8 | CN(CC(=O)Nc1c(Cl)cccc1Cl)C(=O)c1ccncc1 | -3.2%
9 | Cc1ccc(C(=O)NCC(=O)OCC(=O)Nc2cccc(S(=O)(=O)N3CCCC3)c2)cc1C | -0.4%
10 | COc1ccc(C2CC(c3cccs3)=NN2C(=O)CSc2nnc(N)s2)cc1OC (stereo unspecified) | 0.2%
11 | CCCOc1cccc(C(=O)Nc2ccccc2C(=O)N2CCN(C)CC2)c1 | -2.3%
12 | COc1ccc(NC(=O)c2cn(CCC#N)nc2-c2ccc([N+](=O)[O-])cc2)cc1 | -1.1%
13 | COc1cc2ccc(C(C)=O)c(O)c2cc1OC | 0%
14 | C[C@H]1COc2cc(N3CCSCC3)ccc2S(=O)(=O)N1 | 1.1%
15 | Cn1nc(N)c2ncc(C(Cl)(Cl)Cl)nc21 | 0%
16 | Cc1[nH]c2ccccc2c1/C=N/NC(=O)CNC(=O)c1ccc2c(c1)OCO2 | 0.6%
17 | CN1CC(c2ccccc2)C2(COc3ccccc3C2=O)C12C(=O)Nc1ccccc12 (stereo unspecified) | -0.4%
18 | CCN(CC)C(=O)Oc1ccc(Br)cc1C(=O)Nc1ccc(F)c(Cl)c1 | -0.8%
19 | N#Cc1ccc(N2Cc3ccccc3/C2=N/C(=O)Nc2ccc(Cl)cc2)cc1 | -0.1%
20 | CCCn1nnc2sc3c(c2c1=O)CCC(C)C3 (stereo unspecified) | 0.3%
21 | CC(=O)Nc1ccc(NC(=O)C(C)n2c3ccccc3c3nc(=O)cc(C)n32)cc1 (stereo unspecified) | -0.3%
22 | Nc1ncnc2c1cnn2C1CC(O)C(CO)O1 (stereo unspecified) | 0.6%

Row | SMILES | inhibition
23 | CN(C(=O)CCn1c(=S)oc2ccccc21)C1CCCCC1 | 0.7%
24 | CC1CCc2c(sc3nc4n(c(=O)c23)CCS4)C1 (stereo unspecified) | 52.4% (active)
25 | COc1cccc(-c2cc3nc4c(c(N5CCC6(CC5)OCCO6)n3n2)CCCC4)c1 | 0.1%
26 | O=C(CN1C(=O)c2ccc([N+](=O)[O-])cc2C1=O)Nc1nnc(C2CC2)s1 | -0.6%
27 | COC(=O)c1ccc2nc(-c3ccc(C)cc3)c(Cc3ccc(OC)cc3C)n2c1 | 0.7%
28 | Cc1cc(C)c2c(c1)cc(C)c1nnc(SCC(=O)Nc3cc(C)on3)n12 | -0.7%
29 | CCNC(=S)N1CCN(c2ncccn2)CC1 | 1.2%
30 | CC1=CCC2C(=O)N(c3cccc(C(=O)NC(C)c4ccccc4)c3)C(=O)C2C1 (stereo unspecified) | -3.1%
31 | COc1ccc(C2CC(c3cccs3)=NN2c2nc(C)c(C(C)=O)s2)cc1OC (stereo unspecified) | 63.7% (active)
32 | Cc1ccc(NC(=O)COc2ccc(-n3ccnc3)cc2)cc1Cl | -0.5%
33 | Cc1cc2cc(CNC(=O)c3ccc(S(=O)(=O)N4CCOCC4)cc3)ccc2[nH]1 | 71.1% (active)
34 | CCOc1ncccc1C(=O)OCC(=O)NC1CC1 | -0.4%
35 | Cc1cccc(S(=O)(=O)N(C)C[C@H]2OCc3cnnn3CCCC(=O)N([C@@H](C)CO)C[C@H]2C)c1 | -0.3%
36 | CCOc1ccc(C(C)=O)cc1COC(=O)CNC(=O)c1cccs1 | -0.9%
37 | O=C(O)C(c1ccccc1)N1C(=O)/C(=C\c2ccc(-c3cccc(Cl)c3)o2)SC1=S (stereo unspecified) | 39.3% (active)
38 | Cc1ccc2nc(-c3ccccc3)c(CC3CCCCC3)n2c1 | 1.4%
39 | O=C(Nc1ccc2cn[nH]c2c1)c1ccc(S(=O)(=O)N2CCOCC2)cc1 | -1.3%
40 | CN1C(=O)/C(=C\c2ccc(-c3ccccc3)o2)SC1=S | 66.9% (active)
41 | O=C(OCC(=O)c1c[nH]c2ccccc12)c1cccc(O)c1 | 0.8%
42 | COc1ccc(C(NC(=O)C2CCN(CCCc3ccccc3)CC2)c2cccs2)cc1 (stereo unspecified) | -0.5%
43 | Oc1cccc(CCc2ccccn2)c1 | -0.4%
44 | Cc1ccc(C)c(NC(=O)CN(C)C(=O)COc2ccc3ccccc3c2)c1 | -0.4%

Row | SMILES | inhibition
45 | O=C(c1cccc(-n2cccc2)c1)N1CCN(S(=O)(=O)c2ccc(F)cc2)CC1 | -0.8%
46 | CCOCCCNC(=O)c1cn(CC(C)C)c(=O)c2c1c1ccccc1n2C | 2.4%
47 | CCCSc1nc2sc3c(c2c(=O)n1-c1ccc(OC)cc1)CCN(C)C3 | 49.9% (active)
48 | CCCn1c(=NC(C)=O)c(C(=O)OCC)cc2c(=O)n3ccccc3nc21 | 0.6%
49 | Cc1nc(C(F)(F)F)ccc1C(=O)N1CCC1(C)C(=O)NS(=O)(=O)c1ccccc1 (stereo unspecified) | -0.7%
50 | O=C(CNC(=O)c1ccccc1F)c1ccc(Br)cc1 | 0.8%
51 | CCOc1ccc(-n2c(SCC(=O)OC)nc3sc4c(c3c2=O)CCN(C)C4)cc1 | 26.5%
52 | O=C(/C=C(O)/C=C/c1ccc(O)cc1)/C=C/c1ccc(O)cc1 | 38.1% (active)
53 | CCOC(=O)C1=C(C)NC2=C(C(=O)CC(C)(C)C2)C1c1ccsc1 (stereo unspecified) | 1.6%
54 | CC1CCCCC12NC(=O)N(CC(=O)Nc1ccc(S(=O)(=O)Nc3ncccn3)cc1)C2=O (stereo unspecified) | -0.7%
55 | COc1ccc(/C=C/C(=O)c2c(O)cc(OC)cc2OC)cc1 | -0.9%
56 | COC(=O)c1ccc(CN2CCCC(C(=O)Nc3cccc(-n4cnnn4)c3)C2)cc1 (stereo unspecified) | -3.3%
57 | CCn1c(O)c(N=NC2=NC(=O)CS2)c2cc(C)ccc21 | -0.3%
58 | COc1ccc(NC(=O)N2CCCC(C(=O)Nc3ccccc3OC)C2)cc1 (stereo unspecified) | -1.6%
59 | COC(=O)c1cn(C)c2ccc(S(=O)(=O)N3CC(C)CC(C)C3)cc2c1=O (stereo unspecified) | -1.1%
60 | NC(=O)c1ccc(N2CCCC2)nc1 | 0.8%
61 | Fc1cccc(Cc2c(-c3cccc(Cl)c3)nc3ccc(Br)cn23)c1 | 9.7%
62 | CC1(C(=O)NS(=O)(=O)C2CC2)CCCN(C(=O)CSc2ccccc2)C1 (stereo unspecified) | 0.5%
63 | CCCCN1C(=O)C(CC(=O)NCc2cccs2)CC(C(=O)N2CCCCCC2)=C1C (stereo unspecified) | 0%
64 | CN1C=CC=C/C1=C1\SC(=S)N(Cc2ccccc2)C1=O | -1.8%
65 | Cc1ccc2[nH]c(C(=O)O)c(NC(=O)c3ccccc3[N+](=O)[O-])c2c1 | 0.9%
66 | COCCNC(=O)COc1ccc(N(C)S(=O)(=O)c2ccc3ccccc3c2)cc1 | -1.4%

Row | SMILES | inhibition
67 | CN(CC(=O)Nc1ccc(F)cc1)CC(=O)N1CCCCC1 | 0.4%
68 | CC(C)c1nc(CNC(=O)CC2C(=O)NCCN2Cc2cccc(F)c2F)cs1 (stereo unspecified) | 0%
69 | Cc1cccc2cc3c(N)c(C(=O)N4CCCc5ccccc54)sc3nc12 | 54.5% (active)
70 | Cc1nc(-c2ccc(F)cc2)c(CC(=O)Nc2cccc(S(=O)(=O)N3CCOCC3)c2)s1 | 1.2%
71 | Cc1onc(-c2ccccc2Cl)c1C(=O)N(Cc1ccc(N(C)C)cc1)C(C)C | -3.2%
72 | Cc1ccc(Cc2c(-c3ccco3)nc3ccc(Cl)cn23)cc1 | 4.3%
73 | Cc1ccc2cc(CCNC(=O)c3c(-c4ccccc4Cl)noc3C)c(=O)[nH]c2c1 | -0.3%
74 | CCOC(=O)C1CCN(C(=O)Cc2c(C(=O)O)[nH]c3ccccc23)CC1 | -4.4%
75 | O=C(NCCc1ccco1)C(=O)NCCC1CCCCN1S(=O)(=O)c1ccccc1 (stereo unspecified) | -3.9%
76 | Cc1ccc(SCC2=NNC(=O)C2)cc1 | 0.6%
77 | Cc1nn(-c2ccc(F)cc2)c(Cl)c1/C=C(/CCC(=O)O)c1nc2ccccc2s1 | -0.5%
78 | CCOc1ncccc1C(=O)OCC(=O)c1c[nH]c2ccccc12 | 36.8% (active)
79 | CC1(C(=O)NS(=O)(=O)c2ccc(Cl)cc2)CCN1C(=O)CC1CCCC1 (stereo unspecified) | -0.4%
80 | CSCC[C@H](NC(=O)NCc1cccs1)C(=O)O | -0.9%
81 | Cc1cc(C(=O)COc2ccccc2[N+](=O)[O-])c(C)n1-c1cccc(S(=O)(=O)N2CCOCC2)c1 | -2%
82 | CCOc1ccccc1NC(=O)C1CCCN(C(=O)Nc2ccccc2)C1 (stereo unspecified) | 0%
83 | Cc1ccccc1S(=O)(=O)NC(=O)C1(C)CCN1C(=O)C1(c2ccc(Cl)cc2)CC1 (stereo unspecified) | -0.5%
84 | C[C@H](CO)N1C[C@H](C)[C@@H](CN(C)C(=O)C2CCCCC2)OCc2cnnn2CCCC1=O | -0.2%
85 | CCSc1nc2sc3c(c2c(=O)n1-c1ccc(C)cc1)CCN(C)C3 | 9.9%
86 | COc1ccc(OC)c(NC(=O)C2CCCN2S(=O)(=O)c2cccc3nsnc23)c1 (stereo unspecified) | 0.9%

From PubChem BioAssay AID588499 (NMMLSC, 2011)
